RPL19A-GFP yeast: modulators of TOR pathway RPL19A-GFP in S. cerevisiae. S. cerevisiae RPL19A-GFP strain, flow cytometry, 3 h; hits give low values. percent response vs DMSO, % at 10 µM. 330,000 tested, 0.3% active. AID 2025;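 active = percent response vs DMSO below 50%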;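 note: median channel GFP fluorescence of the barcoded RPL19A-GFP strain; ratio of sample median GFP to plate DMSO average so 100% = DMSO; lower means less RPL19A-GFP as with rapamycin TOR inhibition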
CIT2 TOR yeast: yeast TOR pathway CIT2-GFP modulation. S. cerevisiae CIT2-GFP strain, flow cytometry, 3 h; 100 means same as DMSO wells. 320,000 tested, 0.065% active. GFP response vs DMSO, % at 10 µM;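 active = GFP response relative to DMSO above a set limit, near the screen mean plus 3 SD, cut at about 150% in these data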;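 note: ratio of well median GFP fluorescence to mean of DMSO wells on the plate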
LAP4-GFP MLPCN: modulators of TOR pathway LAP4-GFP in S. cerevisiae. S. cerevisiae LAP4-GFP multiplex, flow cytometry GFP, 3 h; median GFP as percent of DMSO wells. GFP response vs DMSO, % at 10 µM. AID 2023. 320,000 tested, 0.34% active;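 active = GFP response vs DMSO above a set limit, about the screen mean plus 3 SD, cut at about 150% in these data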
MEP2 TOR yeast: modulators of TOR pathway MEP2-GFP in S. cerevisiae; S. cerevisiae MEP2-GFP strain, flow cytometry GFP, 3 h; 100% = DMSO control level; GFP response vs DMSO, % at 10 µM; 330,000 tested, 0.51% active; AID 2016;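 active = GFP response versus DMSO above a set limit, roughly screen mean plus 3 SD, cut at about 180% in these data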;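 note: median GFP fluorescence of the barcode-gated MEP2-GFP cells per well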
AGP1 TOR yeast: modulators of TOR pathway AGP1-GFP in S. cerevisiae. AID 2066. GFP response vs DMSO, % at 10 µM. 320,000 tested, 0.02% active. S. cerevisiae AGP1-GFP multiplex flow cytometry, 3 h; GFP as percent of DMSO wells;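 active = GFP response relative to DMSO above a set limit, near screen average plus 3 SD, cut at about 150% in these data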;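 note: median GFP channel fluorescence of the gated AGP1 strain per well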
LAP4-GFP pick2: yeast LAP4-GFP modulation, second cherry pick; S. cerevisiae LAP4-GFP strain, flow cytometry GFP, 3 h; shares compounds with LAP4-GFP MLPCN; GFP response vs DMSO, % at 10 µM; 590 tested, 20% active; AID 2621;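 active = GFP signal as percent of the solvent control above about 150%, meaning raised reporter expression, limit read from the data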;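 note: ratio of well median GFP fluorescence to plate DMSO mean so 100% = DMSO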
MEP2-GFP pick2: reconfirmed MEP2-GFP TOR pathway modulator in yeast; shares compounds with LAP4-GFP MLPCN; S. cerevisiae MEP2-GFP strain, flow cytometry GFP, 3 h; GFP response vs DMSO, % at 10 µM; 590 tested, 10% active;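 active = GFP signal above 150% of the solvent control wells, that is a rise of more than half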;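 note: median channel GFP fluorescence of all gated yeast cells per well; ratio of median GFP to plate DMSO average so 100% = DMSO level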
RPL19A-GFP pick2: second confirmation of modulators of TOR reporter RPL19A-GFP in yeast. shares compounds with LAP4-GFP MLPCN. S. cerevisiae RPL19A-GFP strain, flow cytometry GFP, 3 h; hits give low values; 100% means same as DMSO wells. GFP response vs DMSO, % at 10 µM. 590 tested, 3% active;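 active = under 65% GFP response relative to DMSO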;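 note: median GFP channel fluorescence per well over the all cells gate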
CIT2 GFP CP2: reconfirmed modulator of CIT2-GFP TOR reporter in yeast | shares compounds with LAP4-GFP MLPCN | S. cerevisiae CIT2-GFP strain, flow cytometry GFP, 3 h; DMSO control wells read 100% | GFP response vs DMSO, % at 10 µM | 590 tested, 8% active | AID 2624;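 active = GFP response vs DMSO above about 150%, limit read from the data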;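 note: median green fluorescence per well over all gated yeast cells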
AGP1 GFP CP2: second confirmation of modulators of TOR reporter AGP1-GFP in yeast | shares compounds with LAP4-GFP MLPCN | S. cerevisiae AGP1-GFP strain, flow cytometry GFP, 3 h | percent response vs DMSO, % at 10 µM | 590 tested, under 10 active;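 active = over 150 percent of DMSO response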;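 note: median GFP channel fluorescence over all cells without mother daughter split; sample median GFP divided by mean DMSO control so 100% equals DMSO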
Yeast autofluor: compound is autofluorescent in yeast s288c cells; shares compounds with LAP4-GFP MLPCN; S. cerevisiae s288c, 520 nm autofluorescence, flow cytometry, 3 h; hits give high values; zero means same as solvent-only cells; fluorescence change (kMESF span) at 33 µM; 610 tested, under 10 active; AID 2757;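 active = fluorescence span over the dose series, or activity score, above about 33, limit read from the data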
TORC1 bypass gr: compounds blocking wildtype yeast growth but not TORC1 bypass cells. shares compounds with LAP4-GFP MLPCN. S. cerevisiae BY4741 spot growth rating, 48-72 h; hits give low values. growth rating (0-3) at 30 µM. 120 tested, under 10 active. AID 504456;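 active = growth rating at most 1 for wild type yeast while the TORC1 bypass strain still grows fully, rated 3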
Starred values were filed as active, the others as inactive; · = not tested or not shown; + = active, no number. This is a sample that favours compounds with a hit; in the whole collection about 0.93% have one here.

SMILES	RPL19A-GFP yeast	CIT2 TOR yeast	LAP4-GFP MLPCN	MEP2 TOR yeast	AGP1 TOR yeast	LAP4-GFP pick2	MEP2-GFP pick2	RPL19A-GFP pick2	CIT2 GFP CP2	AGP1 GFP CP2	Yeast autofluor	others
COc1ccc(C(=O)/C=C2/C(=O)Nc3ccccc32)c(OC)c1	94	80	137	87	88	·	·	·	·	·	0.1
COc1ccccc1-c1nnc(SCCN2CCOCC2)n1-c1ccc(C)cc1	71	124	100	196*	30	102	100	101	114	97	·
COc1cccc(N2CCN(c3ccc4nnc(CCC(=O)Nc5ccc(C)cn5)n4n3)CC2)c1	60	108	98	136	22	96	98	98	103	100	·
O=C(NNC(=O)c1cc(S(=O)(=O)N2CCOCC2)c(Cl)cc1Cl)c1ccccc1F	99	98	101	103	102	·	·	·	·	·	·
[O-][n+]1cccc2c(Br)cc(Br)c(O)c21	101	118	163*	100	108	·	·	·	·	·	1.1
Cc1cc2ccccn2c1C(=O)c1ccc([N+](=O)[O-])o1	84	121	218*	101	97	·	·	·	·	·	18
O=C(Nc1nnc(-c2ccccc2)o1)c1cc(Cl)sc1Cl	102	100	103	103	99	·	·	·	·	·	·
Cc1ccc(-c2nc(C)sc2CC(=O)Nc2nnc(C)s2)cc1	53	94	97	155	41	113	122	100	118	104	0
O=C(N/N=C/c1ccccn1)c1cccs1	109	104	97	103	104	·	·	·	·	·	·
COc1ccccc1-c1nc2s/c(=C\c3cccs3)c(=O)n2n1	94	79	180*	102	80	126	108	104	110	95	0.4
COc1ccc([C@@]2(C(C)C)ON(c3ccccc3C(F)(F)F)C2=O)cc1	96	104	106	93	97	118	106	104	106	97	-0.2
Oc1ccc(-c2c(-c3ccsc3)sc3ccccc23)cc1	91	84	153*	88	80	114	105	89	97	89	·
O=C1c2sc3nc4ccccc4n3c2C(=O)N1c1ccccc1Cl	66	84	192*	99	81	138	158*	75	104	81	1.9
Cc1cc(S(=O)(=O)ON2C(=O)c3ccccc3C2=O)ccc1F	99	95	173*	101	90	·	·	·	·	·	1.2
COc1ccc(C(=O)NC(=S)N2CCOCC2)cc1[N+](=O)[O-]	109	106	95	111	106	·	·	·	·	·	·
CCOc1ccc(C(=O)N/N=C/c2ccc(SC)cc2)cc1	100	96	119	98	107	·	·	·	·	·	·
S=C(NCCNCc1ccccc1)NC1CCCCC1	52	93	91	140	57	101	100	101	101	102	·
Cc1ccccc1OCC(=O)OCC(=O)c1ccc(-c2ccccc2)cc1	104	101	100	104	105	·	·	·	·	·	·
COc1ccc(S(=O)(=O)NCCc2cn3nc(C)c(C)nc3n2)cc1F	62	98	85	120	23	98	100	99	100	98	·
O=C1C=CC(=O)N1Cc1ccccc1	94	72	159*	91	81	114	129	105	124	106	·
CCc1nc(Nc2ccc(N3CCN(C(C)=O)CC3)cc2)c2oc3ccccc3c2n1	93	101	102	103	107	·	·	·	·	·	·
COc1ccc2c(c1)c(/C=C/c1cc[n+](C)cc1)cn2C	118	196*	138	214*	118	·	·	·	·	·	6.8
CCOc1cc(N2CCOCC2)c(OCC)cc1NC(=O)C1CC(=O)N(c2ccc(C)cc2)C1 (configuration not stated)	93	88	94	91	93	·	·	·	·	·	·
COc1ccc(-n2cc(-c3ccccc3)c3c(N4CC(C)OC(C)C4)ncnc32)cc1 (configuration not stated)	96	83	108	95	90	·	·	·	·	·	·
CC(C)(C)c1ccc2c(c1)C(=O)c1ccccc1C2=O	107	94	97	103	95	·	·	·	·	·	·
SMILES	RPL19A-GFP yeast	CIT2 TOR yeast	LAP4-GFP MLPCN	MEP2 TOR yeast	AGP1 TOR yeast	LAP4-GFP pick2	MEP2-GFP pick2	RPL19A-GFP pick2	CIT2 GFP CP2	AGP1 GFP CP2	Yeast autofluor	others
Cc1ccc(/C=C2\SC(=S)N(Cc3ccccc3)C2=O)o1	97	95	156*	107	86	152*	123	106	120	99	1.3
COc1cc(/C=C2\C(=O)ON=C2c2ccc(Cl)cc2)ccc1O	85	89	224*	98	87	·	·	·	·	·	0.5
CC(NS(=O)(=O)c1cccc(C(=O)NCc2ccncc2)c1)c1ccccc1 (configuration not stated)	101	104	105	102	104	·	·	·	·	·	·
COc1ccc2c(c1)c1nnc(SC)nc1n2C	54	73	103	101	60	102	106	53*	98	55	0.7
COc1ccc(NC(=O)CSc2nnc(NC(=O)C3CCC3)s2)cc1	105	105	90	106	93	·	·	·	·	·	·
CCc1ccc(/C=C/C(=O)c2cc(Br)ccc(=O)c2O)cc1	93	78	146	109	68	156*	122	78	146	77	8.2
O=C(CCS(=O)(=O)c1ccccc1)Nc1nc(-c2ccccn2)cs1	97	93	97	97	96	104	101	99	100	100	-0.1
Cc1ccc2c(c1)nnn2C1CCN(S(=O)(=O)c2ccc(C(=O)N(C)C3CCCCC3)cc2)CC1	64	104	103	134	29	96	94	100	108	99	·
Cc1cc(C(=O)Nc2ccc3c(c2)OCO3)no1	97	157*	98	103	111	104	110	101	101	101	·
CCN(C(=O)CN1CCN(c2cccc(Cl)c2)CC1)c1c(N)n(Cc2ccccc2)c(=O)[nH]c1=O	63	97	96	133	75	101	100	100	97	101	·
CC1=NN(c2ccccc2)C(=O)/C1=C/c1c(C)[nH]n(-c2ccc(C)cc2)c1=O	92	88	98	92	90	97	103	106	100	102	·
